For 9 compounds, Potency and outcome results are on record in PubChem BioAssay (Tox21).

Each structure is given as a SMILES string. Results filed as inconclusive are left out. Active and inactive are the calls of the source. Unless noted, calls come from the whole dose curve; as a rule, active = well fitted curve in the direction sought with a large enough effect in the repeat runs; inconclusive = weak or mixed curves; inactive = no such curve, though single readings can be large; an effect the other way counts as inactive or inconclusive.

Experiment [1] has as its target Estrogen receptor beta (Homo sapiens) (UniProt Q92731). As to the kind of experiment: qHTS assay to identify small molecule agonists of the estrogen receptor beta (ER-beta) signaling pathway (AID 1259377; active = well fitted activation curve with a large enough effect in the signal ratio in the repeat runs, not every such curve was filed as active; the % refers to the signal ratio; note: potency is the fitted concentration of half-maximal effect). Summed up:
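Read-out: beta-lactamase FRET fluorescence. Cell line: ER-beta-UAS-bla HEK293T in 2% charcoal-stripped FBS. Exposure: 16 hr at 37C. Substrate step: 2 h at room temperature.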

Experiment [2] can be described thus: qHTS assay to identify small molecule agonists of the androgen receptor (AR) signaling pathway in the presence of an antagonist - cell viability counter screen (AID 1259379). Note: nearly all actives have a fitted effect of over 25% in size. Note: potency is the fitted concentration of half-maximal effect. Summed up:
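In MDA-kb2 cells (human breast carcinoma, MMTV-luciferase), compounds at 15 concentrations plus 3.0uM nilutamide; 16 hr, 37C, 0% CO2; CellTiter-Fluor fluorescence read for viability.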
For orientation: In qHTS, concentration-response curves come from the screen itself.

The nature of experiment [3]: qHTS assay to identify small molecule agonists of the estrogen receptor beta (ER-beta) signaling pathway - cell viability counter screen (AID 1259380). Note: nearly all actives have a fitted effect of over 30% in size. Note: potency is the fitted concentration of half-maximal effect. Summed up: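 Viability of ER-beta-UAS-bla HEK293T cells was determined by CellTiter-Glo luminescence following 16 hr treatment with test compounds at 37C.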
Experiment [4] can be described thus: qHTS assay to identify small molecule antagonists of the estrogen receptor beta (ER-beta) signaling pathway - cell viability counter screen (AID 1259382).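 Note: HEK293T cells carrying ER-beta-UAS-bla reporter stimulated with estradiol; series mostly up to about 92 µM; nearly all actives have a fitted effect of over 55% in size.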 An outline of the steps:
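Tox21 10K library tested in qHTS format on ER-beta-bla HEK293T cells stimulated with 1nM E2; 16 hr treatment at 37C. Same-well CellTiter-Glo luminescence served as the cell viability measure.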

In experiment [5] the target is Estrogen receptor (Homo sapiens) (UniProt P03372). In words: qHTS assay to identify small molecule agonists of the estrogen receptor alpha (ER-alpha) signaling pathway in the presence of an antagonist (AID 1259383; calls by dose curve; note: nearly all actives have a fitted effect of over 15% in size; note: potency is the fitted concentration of half-maximal effect; for activation: top concentration of the series differs between compounds). An outline of the steps: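 In VM7Luc4E2 cells, 4,000 per well, compounds at 15 concentrations were co-incubated 22hr at 37C with 10.0nM final ICI-182,780. Luminescence from the stably transfected 4×ERE-luciferase reporter was recorded 30min after ONE-Glo addition.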

Experiment [6] in a line: qHTS assay to identify small molecule agonists or antagonists of the thyroid stimulating hormone receptor (TSHR) signaling pathway - wild type cell line counter screen (AID 1259384; calls by dose curve). Summed up:
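Counter screen in untransfected Hek293: compounds (15-point titration, triplicate) plus phosphodiesterase inhibitor Ro20-1724 added after 18 h plating; 30 min RT. Intracellular cAMP via competitive d2/cryptate immunoassay, 1 h incubation.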

Experiment [7] has as its target Thyrotropin receptor (Homo sapiens) (UniProt P16473). As to the kind of experiment: qHTS assay to identify small molecule antagonists of the thyroid stimulating hormone receptor (TSHR) signaling pathway (AID 1259385; calls by dose curve; note: nearly all actives have a fitted effect of over 20% in size). Summed up: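 Antagonist mode: compound-treated TSHR-expressing HEK293 cells were stimulated with 1.5 ng/mL TSH (final) in presence of Ro20-1724 for 30 min at RT. HTRF cAMP detection after 1 h; each compound tested at 15 concentrations, triplicate.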

Experiment [8] can be described thus: qHTS assay to identify small molecule agonists of the estrogen receptor alpha (ER-alpha) signaling pathway in the presence of an antagonist - cell viability counter screen (AID 1259386).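 Note: cells exposed to compounds for 22 h at 37 °C before the viability read; nearly all actives have a fitted effect of over 30% in size.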 Note: potency is the fitted concentration of half-maximal effect. An outline of the steps: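 Fluorescent CellTiter-Fluor viability signal from VM7Luc4E2 cells, with the reagent added during the final hour of a 22hr compound exposure at 37C in the presence of 10.0nM ICI-182,780.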

The target in experiment [9] is Progesterone receptor (Homo sapiens) (UniProt P06401). As to the kind of experiment: qHTS assay to identify small molecule agonists of the progesterone receptor (PR) signaling pathway (AID 1346784; calls by dose curve; note: nearly all actives have a fitted effect of over 30% in size). Summed up: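 Compounds were tested for PR agonism in HEK 293T cells bearing a beta-lactamase gene under UAS control. Treatment lasted 16 hr at 37C; signal came from fluorescence of a FRET substrate.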

The nature of experiment [10]: qHTS assay to identify small molecule antagonists of the progesterone receptor (PR) signaling pathway - cell viability counter screen (AID 1346798). Note: nearly all actives have a fitted effect of over 50% in size. Note: potency is the fitted concentration of half-maximal effect. Summed up: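 Following a 4 hr attachment, PR-UAS-bla HEK293T cells in charcoal-stripped FBS medium were exposed to compounds with R5020 for 16 hr; CellTiter-Glo was added and luminescence read after 30 min at room temperature.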

A short description of experiment [11]: qHTS assay to identify small molecule antagonists of the TGF-beta/Smad signaling pathway - cell viability counter screen (AID 1346824). Note: nearly all actives have a fitted effect of over 50% in size. An outline of the steps: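 Cytotoxicity counter-screen run in the same wells as the beta-lactamase Smad reporter read: CellTiter-Glo luminescence after 30 min at room temperature. HEK 293T SBE-bla cells had 5 hr compound exposure at 37 C with TGF-beta1 (0.25 ng/mL stock).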

Experiment [12] can be described thus: qHTS assay to identify small molecule agonists of the TGF-beta/Smad signaling pathway - cell viability counter screen (AID 1346829). Note: top concentration of the series differs between compounds; nearly all actives have a fitted effect of over 45% in size. Summed up:
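Cytotoxicity counter screen: CellTiter-Glo luminescence (30 min, room temperature) measured in the SBE-bla HEK 293T reporter wells after 5 hr compound treatment at 37 C and the 2 hr substrate step.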

A short description of experiment [13]: qHTS assay to identify small molecule agonists of the TGF-beta/Smad signaling pathway (AID 1346859; active = well fitted activation curve with a large enough effect in the signal ratio in the repeat runs, not every such curve was filed as active; the % refers to the signal ratio; note: series mostly up to about 77 µM). Summed up:
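Each well held 4,000 SBE-bla HEK 293T cells incubated overnight before compound addition; 5 hr later the cleavable FRET substrate went on for 2 hr at room temperature, and fluorescence was read at two emissions.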

Experiment [14] has as its target Thyrotropin-releasing hormone receptor (Homo sapiens) (UniProt P34981). As to the kind of experiment: qHTS assay to identify small molecule antagonists of the thyrotropin-releasing hormone receptor (TRHR) signaling pathway (AID 1346877; active = well fitted inhibition curve with a large enough effect in the repeat runs, not every such curve was filed as active; note: series mostly up to about 51 µM). An outline of the steps: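 In this cell-based calcium flux format, HEK293 cells expressing TRHR received test compound for 5 min before the agonist TRH (1 nM final). Dye loading lasted 2 h at 37 °C.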

Experiment [15] shares this target. In words: qHTS assay to identify small molecule agonists of the thyrotropin-releasing hormone receptor (TRHR) signaling pathway (AID 1346891; calls by dose curve; note: series mostly up to about 58 µM). Summed up:
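Screening of agonists relied on calcium signalling in HEK293 cells expressing human TRHR: dye loading 2 h at 37 °C preceded compound addition and a 3-min fluorescence time course.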

Experiment [16] addresses Estrogen receptor beta (Homo sapiens) (UniProt Q92731). As to the kind of experiment: qHTS assay to identify small molecule antagonists of the estrogen receptor beta (ER-beta) signaling pathway (AID 1259378; active = well fitted inhibition curve with a large enough effect in the signal ratio in the repeat runs, not every such curve was filed as active; the % refers to the signal ratio). Summed up:
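Antagonist mode: compounds added to beta-lactamase reporter HEK293T ER-beta-UAS cells stimulated with E2 (1nM final), 16 hr at 37C. LiveBLAzer B/G FRET substrate, 2 hours room temperature, fluorescence read-out.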

Experiment [17] can be described thus: qHTS assay to identify small molecule agonists of the progesterone receptor (PR) signaling pathway - cell viability counter screen (AID 1346799; calls by dose curve; note: nearly all actives have a fitted effect of over 45% in size). Summed up:
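Here, 3,000 PR-UAS-bla HEK293T cells per well were treated with compounds for 16 hr after a 6 hr preincubation at 37C and 5% CO2; cell viability is the CellTiter-Glo luminescence signal.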

Experiment [18] addresses Progesterone receptor (Homo sapiens) (UniProt P06401). In words: qHTS assay to identify small molecule antagonists of the progesterone receptor (PR) signaling pathway (AID 1346795; active = well fitted inhibition curve with a large enough effect in the signal ratio in the repeat runs, not every such curve was filed as active; the % refers to the signal ratio). An outline of the steps:
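In HEK293T cells bearing the PR-UAS-bla reporter, compound effects on promegestone-driven (1 nM) beta-lactamase expression are assessed after 16 hr using a fluorescent FRET substrate incubated 2 hr at room temperature.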

Experiment [19] addresses Androgen receptor (Homo sapiens) (UniProt P10275). In words: qHTS assay to identify small molecule agonists of the androgen receptor (AR) signaling pathway in the presence of an antagonist (AID 1259381; calls by dose curve; note: nearly all actives have a fitted effect of over 15% in size). An outline of the steps: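 Here, 15-concentration compound series were pin-transferred onto MDA-kb2 MMTV-luciferase cells already dosed with nilutamide (3.0uM final). After 16hr at 37C, ONE-Glo was added and luminescence read 30min later at room temperature.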

Thyrotropin receptor (Homo sapiens), sequence (P16473 whole entry, looked up): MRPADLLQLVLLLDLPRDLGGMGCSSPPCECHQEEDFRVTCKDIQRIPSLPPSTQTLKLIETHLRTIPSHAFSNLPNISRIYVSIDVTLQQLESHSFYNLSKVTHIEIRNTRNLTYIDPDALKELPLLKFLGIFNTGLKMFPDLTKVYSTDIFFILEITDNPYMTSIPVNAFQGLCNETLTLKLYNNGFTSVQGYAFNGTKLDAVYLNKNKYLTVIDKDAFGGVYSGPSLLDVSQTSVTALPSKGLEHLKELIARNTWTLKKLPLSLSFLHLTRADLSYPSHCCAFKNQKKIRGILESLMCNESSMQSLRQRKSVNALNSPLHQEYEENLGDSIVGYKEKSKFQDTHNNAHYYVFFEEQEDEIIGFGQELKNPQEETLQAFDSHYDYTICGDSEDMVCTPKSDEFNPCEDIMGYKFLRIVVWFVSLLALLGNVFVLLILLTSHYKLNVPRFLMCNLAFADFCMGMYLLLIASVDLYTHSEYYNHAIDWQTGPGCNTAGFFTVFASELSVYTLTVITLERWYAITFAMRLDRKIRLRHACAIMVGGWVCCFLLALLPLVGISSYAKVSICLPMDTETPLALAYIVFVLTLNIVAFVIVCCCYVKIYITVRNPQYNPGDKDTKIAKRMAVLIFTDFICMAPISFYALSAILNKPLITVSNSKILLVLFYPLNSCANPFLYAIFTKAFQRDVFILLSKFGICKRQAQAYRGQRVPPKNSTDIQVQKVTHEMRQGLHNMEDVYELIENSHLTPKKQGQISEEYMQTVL
Estrogen receptor beta (Homo sapiens), sequence (Q92731 whole entry, looked up): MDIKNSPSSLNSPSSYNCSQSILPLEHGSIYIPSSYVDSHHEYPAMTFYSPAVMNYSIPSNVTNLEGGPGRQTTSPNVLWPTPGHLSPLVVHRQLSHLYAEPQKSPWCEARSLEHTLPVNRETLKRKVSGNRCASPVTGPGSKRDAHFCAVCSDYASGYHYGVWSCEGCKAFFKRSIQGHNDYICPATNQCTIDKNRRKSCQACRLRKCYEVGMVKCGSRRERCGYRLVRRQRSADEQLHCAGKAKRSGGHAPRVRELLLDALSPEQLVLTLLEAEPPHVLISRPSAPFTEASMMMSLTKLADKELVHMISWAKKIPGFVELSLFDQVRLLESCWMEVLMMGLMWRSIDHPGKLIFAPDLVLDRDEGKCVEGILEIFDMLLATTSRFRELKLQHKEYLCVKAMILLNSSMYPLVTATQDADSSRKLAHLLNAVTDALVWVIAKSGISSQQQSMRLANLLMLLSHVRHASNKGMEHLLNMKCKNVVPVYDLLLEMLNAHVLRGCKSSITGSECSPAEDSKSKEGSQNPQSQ
Thyrotropin-releasing hormone receptor (Homo sapiens), sequence (P34981 whole entry, looked up): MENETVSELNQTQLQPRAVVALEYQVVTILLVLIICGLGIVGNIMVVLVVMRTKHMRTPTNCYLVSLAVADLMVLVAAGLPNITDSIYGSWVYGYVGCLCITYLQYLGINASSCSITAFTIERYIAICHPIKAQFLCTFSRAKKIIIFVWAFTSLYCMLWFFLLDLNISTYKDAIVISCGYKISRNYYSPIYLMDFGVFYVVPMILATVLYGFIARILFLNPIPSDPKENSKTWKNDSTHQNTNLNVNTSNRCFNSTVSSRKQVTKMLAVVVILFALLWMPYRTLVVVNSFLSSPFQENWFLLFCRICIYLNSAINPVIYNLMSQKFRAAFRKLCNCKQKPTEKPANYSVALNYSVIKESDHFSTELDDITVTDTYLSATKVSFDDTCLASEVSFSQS
Progesterone receptor (Homo sapiens), sequence (P06401 whole entry, looked up): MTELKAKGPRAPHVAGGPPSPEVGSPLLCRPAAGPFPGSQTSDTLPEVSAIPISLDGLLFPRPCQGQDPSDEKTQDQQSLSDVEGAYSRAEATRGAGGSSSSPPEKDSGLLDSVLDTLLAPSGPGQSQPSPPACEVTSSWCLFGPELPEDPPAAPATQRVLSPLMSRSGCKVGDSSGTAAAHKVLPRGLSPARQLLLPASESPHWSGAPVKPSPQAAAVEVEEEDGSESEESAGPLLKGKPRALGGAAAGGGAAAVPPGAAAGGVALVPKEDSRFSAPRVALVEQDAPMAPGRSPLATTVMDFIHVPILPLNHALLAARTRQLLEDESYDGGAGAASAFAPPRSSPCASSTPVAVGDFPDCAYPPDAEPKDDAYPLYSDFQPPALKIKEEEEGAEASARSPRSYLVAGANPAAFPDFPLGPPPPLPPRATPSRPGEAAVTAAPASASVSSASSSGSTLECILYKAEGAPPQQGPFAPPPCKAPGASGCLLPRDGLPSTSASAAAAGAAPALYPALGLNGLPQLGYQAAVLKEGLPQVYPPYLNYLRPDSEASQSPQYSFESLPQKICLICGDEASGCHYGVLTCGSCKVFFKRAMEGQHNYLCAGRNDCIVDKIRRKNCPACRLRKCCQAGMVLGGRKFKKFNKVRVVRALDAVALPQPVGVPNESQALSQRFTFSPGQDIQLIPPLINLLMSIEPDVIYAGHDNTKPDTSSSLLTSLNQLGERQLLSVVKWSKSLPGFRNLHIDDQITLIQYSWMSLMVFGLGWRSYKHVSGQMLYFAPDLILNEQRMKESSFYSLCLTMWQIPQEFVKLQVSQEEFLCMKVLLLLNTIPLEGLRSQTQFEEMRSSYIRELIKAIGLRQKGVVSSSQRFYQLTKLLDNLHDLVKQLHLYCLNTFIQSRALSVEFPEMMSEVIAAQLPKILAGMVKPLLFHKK
Estrogen receptor (Homo sapiens), sequence (P03372 whole entry, looked up): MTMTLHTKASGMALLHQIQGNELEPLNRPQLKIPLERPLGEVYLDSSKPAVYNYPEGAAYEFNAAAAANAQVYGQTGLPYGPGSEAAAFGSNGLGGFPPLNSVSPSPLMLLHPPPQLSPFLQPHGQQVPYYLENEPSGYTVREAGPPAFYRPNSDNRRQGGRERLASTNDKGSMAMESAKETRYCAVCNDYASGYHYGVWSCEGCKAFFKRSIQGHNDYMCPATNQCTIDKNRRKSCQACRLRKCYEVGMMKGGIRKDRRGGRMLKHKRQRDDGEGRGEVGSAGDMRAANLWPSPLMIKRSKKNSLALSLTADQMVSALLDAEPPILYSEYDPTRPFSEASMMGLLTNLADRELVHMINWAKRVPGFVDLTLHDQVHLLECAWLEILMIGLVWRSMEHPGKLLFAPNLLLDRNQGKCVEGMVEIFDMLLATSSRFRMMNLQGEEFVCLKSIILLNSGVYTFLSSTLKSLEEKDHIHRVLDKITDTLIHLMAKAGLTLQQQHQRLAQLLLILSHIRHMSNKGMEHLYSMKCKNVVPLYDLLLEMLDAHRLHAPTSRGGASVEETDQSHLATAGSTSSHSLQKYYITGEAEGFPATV
Androgen receptor (Homo sapiens), sequence (P10275 whole entry, looked up): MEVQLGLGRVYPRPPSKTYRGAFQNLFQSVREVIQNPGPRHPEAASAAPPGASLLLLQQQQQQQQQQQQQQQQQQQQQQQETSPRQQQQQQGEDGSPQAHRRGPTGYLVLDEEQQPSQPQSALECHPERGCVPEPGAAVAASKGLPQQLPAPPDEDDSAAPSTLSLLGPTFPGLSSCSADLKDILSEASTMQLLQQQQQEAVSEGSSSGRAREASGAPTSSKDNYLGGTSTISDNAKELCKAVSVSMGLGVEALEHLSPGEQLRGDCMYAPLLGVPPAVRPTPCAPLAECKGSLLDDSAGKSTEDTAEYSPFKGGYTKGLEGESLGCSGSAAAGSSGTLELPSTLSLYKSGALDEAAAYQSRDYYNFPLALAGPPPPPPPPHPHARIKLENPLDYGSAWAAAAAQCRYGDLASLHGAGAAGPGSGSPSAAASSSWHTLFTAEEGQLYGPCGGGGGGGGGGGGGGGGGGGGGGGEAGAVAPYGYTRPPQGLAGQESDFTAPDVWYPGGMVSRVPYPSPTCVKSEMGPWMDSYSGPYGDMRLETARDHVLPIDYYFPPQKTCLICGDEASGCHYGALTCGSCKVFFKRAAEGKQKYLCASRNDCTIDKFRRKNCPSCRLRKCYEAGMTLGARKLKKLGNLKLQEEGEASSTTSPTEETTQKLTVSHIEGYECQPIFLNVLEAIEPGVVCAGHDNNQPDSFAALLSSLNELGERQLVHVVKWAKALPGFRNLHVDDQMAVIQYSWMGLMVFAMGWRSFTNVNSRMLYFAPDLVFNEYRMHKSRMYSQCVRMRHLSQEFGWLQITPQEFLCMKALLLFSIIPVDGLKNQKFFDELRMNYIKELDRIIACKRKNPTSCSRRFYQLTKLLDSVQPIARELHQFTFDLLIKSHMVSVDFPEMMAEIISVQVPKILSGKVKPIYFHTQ

Take `C/C=C(/C(=C/C)c1ccc(O)cc1)c1ccc(O)cc1`: the Potency in experiment [1] was 0.0019 µM (active); in [5], 0.015 µM (active). Moreover, the Potency entry in experiment [2], in experiment [3], in [4], in experiment [7], in experiment [8] and in experiment [9] was “inactive” each time. The Potency entry in experiment [10], in [11], in experiment [12], in experiment [13] and in experiment [15] was “inactive” in each case. In addition, the compound was called inactive in experiment [6] and in experiment [14].
Consider `CC(C)Nc1cccnc1N1CCN(C(=O)c2cc3cc(NS(C)(=O)=O)ccc3[nH]2)CC1`, for which the Potency entry in experiment [1], in [16], in [2], in [5], in [7] and in experiment [8] was “inactive” throughout. Also, the Potency result in experiment [9], in [17], in experiment [11], in [12] and in experiment [13] was “inactive” each time. Also, the Potency in experiment [3] was 26.6 µM (active). In addition, the outcome in [6] was inactive.
In the case of `c1ccc(C[n+]2cccc3ccccc32)cc1`, the Potency result in experiment [1], in [3], in [4], in experiment [5], in experiment [8] and in experiment [9] was “inactive” each time. Also, the Potency result in experiment [18], in experiment [10], in experiment [11] and in [13] was “inactive” throughout. Further, the Potency in experiment [2] is 48.6 µM (active). In experiment [6], the compound was called inactive.
For the compound `C[C@@H](O)[C@H]1C(=O)N2C(C(=O)O)=C([C@H]3CCCO3)S[C@H]12`, the Potency entry in [1], in experiment [2], in [3], in [19], in experiment [4] and in [5] was “inactive” each time. The Potency entry in experiment [7], in [8], in [10], in experiment [17], in experiment [11] and in experiment [12] was “inactive” in each case. Also, the Potency entry in [13] and in experiment [15] was “inactive” throughout. Moreover, the compound was classed as inactive in experiment [6].
As for `O=C1C(=O)c2ccccc2C(O)=C1C1CCC(c2ccc(Cl)cc2)CC1` (stereo not drawn), the Potency result in experiment [1], in [5], in experiment [8], in experiment [9], in [18] and in experiment [10] was “inactive” in each case. Besides, the Potency entry in experiment [17], in experiment [12], in experiment [13] and in experiment [15] was “inactive” throughout. The Potency in experiment [2] is 23.7 µM (active); in experiment [3] it was 2.66 µM (active).
For `CCCCN(CCCC)C(C(N)=O)c1ccc(OC)cc1` (stereo not drawn), the Potency entry in [1], in [16], in experiment [2], in experiment [3], in experiment [4] and in [5] was “inactive” throughout. Besides, the Potency entry in [8], in experiment [9], in experiment [18], in experiment [10], in experiment [11] and in experiment [12] was “inactive” in each case. Also, in experiment [13], the Potency result was “inactive”.
In the case of `C=C1c2cccc(O)c2C(O)=C2C(=O)[C@]3(O)C(O)=C(C(N)=O)C(=O)[C@@H](N(C)C)[C@@H]3[C@@H](O)[C@H]12`, the Potency result in [1], in [2], in experiment [3], in experiment [4], in experiment [5] and in [8] was “inactive” in each case. The Potency result in [9], in experiment [18], in [10], in experiment [17], in experiment [11] and in [12] was “inactive” each time. Also, the Potency entry in [13] and in [15] was “inactive” throughout. For the same compound, the compound was called inactive in experiment [14].
With `CS(=O)(=O)c1ccc(-c2cn3ccccc3n2)cc1`, the Potency entry in experiment [1], in experiment [2], in experiment [19], in experiment [4], in experiment [5] and in experiment [7] was “inactive” in each case. For the same compound, the Potency result in experiment [8], in experiment [9], in [11], in experiment [12], in experiment [13] and in [15] was “inactive” each time. Moreover, in experiment [10], the Potency was 29.8 µM (active). Further, in experiment [14], the result was inactive.
In the case of `CC1=C(Br)C(=O)C(Br)=C/C1=C(/c1ccccc1S(=O)(=O)O)c1cc(Br)c(O)c(Br)c1C`, the Potency entry in experiment [1], in experiment [3], in experiment [4], in experiment [9], in experiment [18] and in experiment [10] was “inactive” each time. Also, the Potency result in experiment [17], in [11], in experiment [12], in experiment [13] and in [15] was “inactive” each time. The Potency in experiment [2] and in experiment [8] was 18.6 µM (active) in each case. Besides, in experiment [14], the compound was classed as inactive.
